In all, about 5,500 compounds went through this assay and about 2,000 (36%) were called active. About 18% were inconclusive and are not listed. Cut-off read from the data, not from the text of the source: active = normalized growth mostly below about 0.91 (no sharp cut-off); inconclusive = no clear call, values can overlap the other calls; inactive = mostly above about 0.92. This is one part of the list.
Assay: chemical genetic growth profiling, strain panel (AID 1159580);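 note: tested at 20 µM; growth read once vehicle control cultures reached saturation at 30 °C; 1 = growth at the plate median or of vehicle wells; lower values mean less growth of the strain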
Conditions: S. cerevisiae deletion strains, growth OD

Measured: normalized growth

C=C1C2CC[C@H]3[C@]4(C)C[C@H](OC5OC(CO)C(OS(=O)(=O)O)C(OS(=O)(=O)O)C5OC(=O)CC(C)C)C[C@@H](C(=O)O)[C@H]4CC[C@]3(C2)[C@H]1O (some centres undefined)
inactive: locus YAL013W, strain DEP1, stronger effect = lower value 1.01 | locus YAL021C, strain ccr4, stronger effect = lower value 0.974 | locus YAL026C, strain drs2, stronger effect = lower value 1.01 | locus YAL030W, strain snc1, stronger effect = lower value 1.01 | locus YBL061C, strain skt5, stronger effect = lower value 1.01 | locus YBR009C, strain hhf1, stronger effect = lower value 1.02 | locus YBR021W, strain FUR4, stronger effect = lower value 1.02 | locus YBR023C, strain chs3, stronger effect = lower value 1.01 | locus YBR171W, strain sec66, stronger effect = lower value 1.01 | locus YBR229C, strain ROT2, stronger effect = lower value 1.01 | locus YBR231C, strain swc5, stronger effect = lower value 1.02 | locus YBR279W, strain paf1, stronger effect = lower value 1.01 | locus YCL011C, strain gbp2, stronger effect = lower value 1.01 | locus YCL016C, strain dcc1, stronger effect = lower value 1 | locus YCL029C, strain bik1, stronger effect = lower value 0.983 | locus YCL061C, strain MRC1, stronger effect = lower value 1.01 | locus YCL069W, strain vba3, stronger effect = lower value 1.02 | locus YCR088W, strain abp1, stronger effect = lower value 1.01 | locus YDL005C, strain med2, stronger effect = lower value 1 | locus YDL035C, strain GPR1, stronger effect = lower value 1.01 | locus YDL040C, strain nat1, stronger effect = lower value 1 | locus YDL074C, strain BRE1, stronger effect = lower value 1.04 | locus YDL101C, strain DUN1, stronger effect = lower value 1.02 | locus YDL134C, strain PPH21, stronger effect = lower value 1.01 | locus YDL185W, strain tfp1, stronger effect = lower value 0.986 | locus YDL192W, strain arf1, stronger effect = lower value 0.986 | locus YDR001C, strain nth1, stronger effect = lower value 1.01 | locus YDR069C, strain doa4, stronger effect = lower value 1.02 | locus YDR101C, strain arx1, stronger effect = lower value 0.979 | locus YDR137W, strain rgp1, stronger effect = lower value 1.01 | locus YDR150W, strain NUM1, stronger effect = lower value 1.01 | locus YDR159W, strain sac3, stronger effect = lower value 1.01 | locus YDR162C, strain NBP2, stronger effect = lower value 1.04 | locus YDR195W, strain ref2 0.999 | locus YDR297W, strain sur2, stronger effect = lower value 1.01 | locus YDR318W, strain mcm21, stronger effect = lower value 0.978 | locus YDR334W, strain swr1, stronger effect = lower value 1.01 | locus YDR335W, strain msn5, stronger effect = lower value 1.01 | locus YDR388W, stronger effect = lower value 0.988 | locus YDR392W, strain spt3, stronger effect = lower value 0.942 | locus YDR502C, strain sam2, stronger effect = lower value 0.994 | locus YEL003W, strain gim4, stronger effect = lower value 1.01 | locus YEL037C, strain rad23, stronger effect = lower value 1.01 | locus YEL061C, strain CIN8 (second series), stronger effect = lower value 1 | locus YEL061C, strain CIN8, stronger effect = lower value 1 | locus YER015W, strain faa2, stronger effect = lower value 1.01 | locus YER016W, strain bim1, stronger effect = lower value 1.01 | locus YER110C, stronger effect = lower value 0.975 | locus YER111C, strain swi4, stronger effect = lower value 1.01 | locus YER155C, strain BEM2 (second series), stronger effect = lower value 1.02 | locus YER155C, strain BEM2, stronger effect = lower value 1.02 | locus YER167W, strain BCK2, stronger effect = lower value 1 | locus YFR010W, strain ubp6, stronger effect = lower value 1.01 | locus YGL078C, strain dbp3, stronger effect = lower value 0.978 | locus YGL086W, strain mad1, stronger effect = lower value 0.972 | locus YGL167C, strain pmr1, stronger effect = lower value 1.01 | locus YGL173C, strain kem1, stronger effect = lower value 1.01 | locus YGL227W, strain vid30, stronger effect = lower value 1.01 | locus YGL240W, strain doc1, stronger effect = lower value 1.03 | locus YGL248W, strain PDE1, stronger effect = lower value 1.01 | locus YGL253W, strain hxk2, stronger effect = lower value 1.01 | locus YGR078C, strain PAC10, stronger effect = lower value 1.03 | locus YGR135W, strain pre9, stronger effect = lower value 0.987 | locus YGR229C, strain SMI1, stronger effect = lower value 1.02 | locus YGR252W, strain gcn5, stronger effect = lower value 1.02 | locus YHR013C, strain ard1, stronger effect = lower value 0.999 | locus YHR027C, strain rpn1, stronger effect = lower value 1.01 | locus YHR030C, strain SLT2, stronger effect = lower value 1 | locus YHR079C, strain IRE1 (second series), stronger effect = lower value 0.987 | locus YHR094C, strain hxt1, stronger effect = lower value 0.988 | locus YHR129C, strain ARP1, stronger effect = lower value 1.01 | locus YHR142W, strain chs7, stronger effect = lower value 0.985 | locus YHR200W, strain rpn10, stronger effect = lower value 0.996 | locus YIL066C, strain RNR3, stronger effect = lower value 1.02 | locus YIL073C, strain SPO22, stronger effect = lower value 0.966 | locus YIL125W, strain kgd1, stronger effect = lower value 0.97 | locus YIR030C, strain dcg1, stronger effect = lower value 0.99 | locus YJL092W, strain hpr5, stronger effect = lower value 1.01 | locus YJL095W, strain BCK1 (second series), stronger effect = lower value 1.01 | locus YJL095W, strain BCK1, stronger effect = lower value 1.02 | locus YJL115W, strain asf1, stronger effect = lower value 1.01 | locus YJL129C, strain trk1, stronger effect = lower value 1.01 | locus YJL134W, strain LCB3, stronger effect = lower value 1.01 | locus YJL154C, strain vps35, stronger effect = lower value 1.01 | locus YJL164C, strain tpk1, stronger effect = lower value 1 | locus YJL166W, strain qcr8, stronger effect = lower value 1 | locus YJL168C, strain set2, stronger effect = lower value 0.985 | locus YJL187C, strain SWE1 (second series), stronger effect = lower value 1.02 | locus YJL187C, strain SWE1, stronger effect = lower value 1.02

— PubChem BioAssay AID1159580 (chemical genetic matrix, 2015)
